# Assay results reported in PubChem BioAssay AID493168 (National Center for Advancing Translational Sciences (NCATS), 2011).
# Inconclusive results are not listed. Where a call stands in place of a potency, no number is given. The source made the active and inactive calls. Calls come from the whole dose curve; as a rule, active = well fitted inhibition curve with a large enough effect; inconclusive = small, poorly fitted or top-dose-only effect, or effect the other way; inactive = flat fitted curve, though single readings scatter.
# Molecular target: Ubiquitin carboxyl-terminal hydrolase 2 (Homo sapiens) (UniProt O75604)
# Sequence (O75604 whole entry, looked up): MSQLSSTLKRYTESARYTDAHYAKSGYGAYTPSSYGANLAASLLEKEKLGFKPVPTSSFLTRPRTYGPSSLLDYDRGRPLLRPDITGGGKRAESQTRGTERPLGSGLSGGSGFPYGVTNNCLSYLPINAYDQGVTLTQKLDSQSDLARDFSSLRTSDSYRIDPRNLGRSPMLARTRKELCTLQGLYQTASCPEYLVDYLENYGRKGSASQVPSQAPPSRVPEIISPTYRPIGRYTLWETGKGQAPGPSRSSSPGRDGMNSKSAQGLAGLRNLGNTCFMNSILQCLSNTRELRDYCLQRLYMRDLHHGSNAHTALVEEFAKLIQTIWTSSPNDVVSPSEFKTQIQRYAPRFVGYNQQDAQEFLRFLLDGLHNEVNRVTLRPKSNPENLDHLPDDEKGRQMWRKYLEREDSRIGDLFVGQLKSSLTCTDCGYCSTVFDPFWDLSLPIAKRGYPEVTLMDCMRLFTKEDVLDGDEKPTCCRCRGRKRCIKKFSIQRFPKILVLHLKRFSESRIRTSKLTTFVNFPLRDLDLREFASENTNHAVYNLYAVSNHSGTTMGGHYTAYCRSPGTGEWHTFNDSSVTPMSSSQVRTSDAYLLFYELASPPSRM
# Test: Confirmation Assay for Inhibitors of Ubiquitin-specific Protease USP2a Using CHOP2 as the Reporter; note: nearly all actives have a fitted effect of over 55% in size
# Conditions: USP2 core, Ub-CHOP2 coupled reporter fluorescence; series mostly up to 38.3 µM
# Outline: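 USP2 core (10 nM final) was preincubated with compound for 30 min at RT in Tris-HCl pH 8.0, CaCl2, beta-mercaptoethanol, CHAPS. Ub-CHOP2 and reporter substrate (25 nM final each) were added, and fluorescence (Ex 485/Em 531 nm) was read after 60 min.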
# Potency is the fitted concentration of half-maximal effect.
row,Compound,Potency
1,CC1(C(=O)O)Sc2[nH]c(=O)sc2C2c3ccccc3OC(=O)C21 (stereo not given),inactive
2,NS(=O)(=O)c1ccc(N=Nc2c(O)c(C(=O)O)cc3ccccc23)cc1,13.1 µM (active)
3,Cc1cccc(N2CCN(C(=O)CCc3nc4ccccc4[nH]3)CC2C)c1 (stereo not given),inactive
4,CN(c1ccccc1)S(=O)(=O)c1ccc(Cl)c(C(=O)NCCc2c[nH]c3ccccc23)c1,inactive
5,O=C(O)CC1(CC(=O)Nc2ccc3ccccc3c2)CCCCC1,inactive
6,CC1(C)CC(=O)C2=C(C1)NCN(CCCN1CCOCC1)C2,inactive
7,O=C(COC(=O)c1cc(-c2ccc(Cl)s2)nc2ccccc12)NCc1ccco1,18.5 µM (active)
8,CCC(C(=O)Nc1nnc(-c2ccco2)s1)c1ccccc1 (stereo not given),inactive
9,O=C(c1ccc([N+](=O)[O-])cc1)N(Cc1ccc(Cl)cc1)N1C(=O)CCCC1=O,inactive
10,COc1cc(/C=C/[N+](=O)[O-])ccc1OCc1cccc(C(=O)O)c1,inactive
11,CC(C)(C)C1CCC2(CC1)Nc1cccc3cccc(c13)N2,inactive
12,Cn1c(=O)c(C(=O)Nc2ncccc2O)c(O)c2ccccc21,inactive
13,O=C(COC(=O)c1c2c(nc3ccccc13)/C(=C/c1ccco1)CC2)NC1CCCC1,14.7 µM (active)
14,Oc1ccc(/C=N/NC(=S)N/N=C/c2ccc(O)cc2)cc1,inactive
15,Cc1ccc(C2=[N+]([O-])C(C)N(O)C2(C)C)o1 (stereo not given),inactive
16,Cc1ccc(N(CC(=O)N/N=C/c2ccco2)S(=O)(=O)c2ccccc2)cc1,inactive
17,CCC(C)NC(=O)C1CN(S(=O)(=O)c2ccccc2)CCN1S(=O)(=O)c1ccccc1 (stereo not given),inactive
18,COc1cc(C2C(C#N)=C(N)Oc3c2ccc2ccccc32)ccc1OCC(=O)Nc1cccc(C)c1 (stereo not given),inactive
19,CC(C)N(C(=O)c1sc2cc([N+](=O)[O-])ccc2c1Cl)C(C)C,inactive
20,CCOc1ccc(Cn2c(=O)sc3ccccc32)cc1OC,inactive

row,Compound,Potency
1,Cc1ccc(-c2nc(N/N=C/c3ccncc3)c3ccccc3n2)cc1,inactive
2,O=C(CSCCO)Nc1cccc2ccccc12,inactive
3,O=C(COC(=O)/C=C/c1ccc(Cl)cc1)NC1CC1,inactive
4,CC1CCCC(NC(=O)C2N(CCCN3CCCC3)C(=O)C3C(C(=O)Nc4ccc(Cl)cc4)C4C=CC32O4)C1C (stereo not given),inactive
5,C#CCOCCOCCOCCNc1nc(N2CCN(C(=O)CCCCCCCCCCNC(=O)[C@H](CO)n3cc(CCCSC)nn3)CC2)nc(N2CCN(C(=O)CCCCCCCCCCNC(=O)[C@H](CCCN=C(N)N)n3cc(C[C@@H](C)CC)nn3)CC2)n1,18.5 µM (active)
6,C=C(CCC(=O)c1ccccc1)C(=O)c1ccccc1,inactive
7,CCOc1cccc(NC(=O)/C(C#N)=C\c2cn(CC(=O)O)c3ccccc23)c1,inactive
8,Cc1cc(SCC(=O)NC2CCCCC2)nc2ccccc12,inactive
9,C[C@](N)(Cc1ccc(O)c(O)c1)C(=O)O,inactive
10,COc1ccc(OCC(=O)NCCNC(=O)c2cccnc2)cc1,inactive
11,CSCC[C@H](NC(=O)C1CCN(S(=O)(=O)c2ccc(C)cc2)CC1)C(=O)NCc1ccco1,inactive
12,Cc1cc(C)cc(C(=O)Nc2ccc(N3CCCC3)cc2)c1,inactive
13,O=C(NCCCN1CCCC1=O)c1cccc(N2CCCC2=O)c1,inactive
14,COc1ccc(-c2nc(Cn3c(SCc4ccc(F)cc4)nc4ccncc43)c(C)o2)cc1OC,inactive
15,CN(C)c1cccc(C(=O)NNC(=O)C23CC4CC(CC(C4)C2)C3)c1,inactive
16,Cc1cccc(NCc2nc(-c3ccccc3)no2)c1,inactive
17,Cc1ccc(Nc2cc(C)nc(NCc3ccccc3)n2)cc1,inactive
18,O=C1c2ccccc2C(=O)N1CCCCn1c(=O)oc2ccccc21,inactive
19,CCn1c(SCC(=O)NCCc2ccccc2)nnc1-c1cccs1,inactive
20,COc1ccc(CN(Cc2cc3cc(C)ccc3[nH]c2=O)C(=O)N(C)C)cc1,inactive
